The values below come from PubChem BioAssay.

Experiment [1] in a line: antimalarial activity against Dd2 strain (AID 2302;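 active = growth inhibition above 50% at the single 2 µM test dose, taken to imply half-maximal potency below 2 µM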;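 note: 0% = DMSO untreated growth and 100% = chloroquine plus artemisinin killed control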). The note with it: P. falciparum Dd2 in RBCs, LDH growth readout, 72 h; at 2 µM; stronger effect = higher value.
The nature of experiment [2]: HepG2 cytotoxicity, primary screen, cytotoxicity control for P. falciparum antimalarial project, cell-based, ATP luminescence (AID 2303;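 active = inhibition above 50%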;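 note: 0% = DMSO wells and 100% = digitonin-killed cells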). The following applies: HepG2 viability, 24-48 h, at 10 µM, stronger effect = higher value.
Experiment [3] addresses L-lactate dehydrogenase (Plasmodium falciparum (isolate CDC / Honduras)) (UniProt Q27743). Briefly: PfLDH activity inhibition – cell lysate, 3D7 strain, counter-screen for P. falciparum growth inhibition project (AID 2304).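 Note: 0% = vehicle and 100% = reference inhibitor.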 The following applies: P. falciparum 3D7 crude extract, LDH APAD/NBT absorbance; at 2 µM; stronger effect = higher value. For orientation: Counterscreens check selectivity or assay interference.

The nature of experiment [4]: inhibition of 3D7 malaria parasite growth – strain 3D7 (AID 2306).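 Note: 0% = DMSO wells and 100% = chloroquine plus artemisinin control wells.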 The following applies: P. falciparum 3D7 erythrocytic growth, LDH absorbance, 72 h; at 2 µM; stronger effect = higher value.
The target in experiment [5] is Calcium-dependent protein kinase 1 (Plasmodium falciparum (isolate 3D7)) (UniProt P62344). The experiment can be described thus: PfCDPK1 kinase inhibitors, biochemical, TCAMS library (AID 1159585; cut-off not given, nearly all actives have IC50 up to about 0.98 µM;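 note: inhibitors leave more ATP so luminescence rises with inhibition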). The note with it: recombinant PfCDPK1, Kinase-Glo ATP depletion luminescence. In general terms: Kinase-Glo measures the ATP left after a reaction by luminescence.
Chain of Calcium-dependent protein kinase 1 (Plasmodium falciparum (isolate 3D7)) (P62344 whole entry, looked up): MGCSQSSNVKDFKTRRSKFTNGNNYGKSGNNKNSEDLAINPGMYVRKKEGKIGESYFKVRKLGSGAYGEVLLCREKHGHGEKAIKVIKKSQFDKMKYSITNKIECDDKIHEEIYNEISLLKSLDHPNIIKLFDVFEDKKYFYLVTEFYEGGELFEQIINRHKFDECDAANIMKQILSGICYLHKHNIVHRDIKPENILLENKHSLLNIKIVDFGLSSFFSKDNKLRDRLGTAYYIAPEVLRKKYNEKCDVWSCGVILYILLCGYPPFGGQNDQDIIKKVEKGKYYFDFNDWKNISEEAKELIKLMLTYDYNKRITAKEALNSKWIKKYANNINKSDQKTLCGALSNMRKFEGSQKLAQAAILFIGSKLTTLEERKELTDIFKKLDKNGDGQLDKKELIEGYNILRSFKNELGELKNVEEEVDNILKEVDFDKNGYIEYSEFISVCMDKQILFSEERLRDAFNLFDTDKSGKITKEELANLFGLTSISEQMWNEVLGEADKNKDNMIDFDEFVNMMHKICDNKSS
Experiment [6] addresses Plasmodium falciparum protein kinase 6 (PK6, PF3D7_1337100) (UniProt Q8IDW1). Briefly: PfPK6 kinase inhibitors, biochemical, TCAMS library (AID 1159586). The note with it: recombinant PfPK6, Kinase-Glo ATP depletion luminescence.
In experiment [7] the target is Protein kinase 7 (PK7), Plasmodium falciparum 3D7 (PF3D7_0213400) (UniProt Q7YTF7). The experiment can be described thus: inhibition of Plasmodium PK7 catalytic activity – biochemical, TCAMS antimalarial set, Kinase-Glo luminescence (AID 1159587). The note with it: recombinant PfPK7, Kinase-Glo ATP depletion luminescence.
Chain of Protein kinase 7 (PK7), Plasmodium falciparum 3D7 (PF3D7_0213400) (Q7YTF7 1-343): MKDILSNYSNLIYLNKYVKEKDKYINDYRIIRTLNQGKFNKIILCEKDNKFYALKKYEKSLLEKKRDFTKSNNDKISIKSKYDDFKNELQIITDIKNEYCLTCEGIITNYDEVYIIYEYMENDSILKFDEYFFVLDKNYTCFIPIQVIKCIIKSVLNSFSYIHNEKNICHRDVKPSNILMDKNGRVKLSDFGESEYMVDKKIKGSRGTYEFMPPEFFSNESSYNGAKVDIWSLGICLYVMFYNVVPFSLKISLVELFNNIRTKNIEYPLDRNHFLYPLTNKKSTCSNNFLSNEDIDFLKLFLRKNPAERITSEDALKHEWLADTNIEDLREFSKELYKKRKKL
In experiment [8] the target is Calcium-dependent protein kinase 4 (Plasmodium falciparum (isolate 3D7)) (UniProt Q8IBS5). Briefly: PfCDPK4 kinase inhibitors, biochemical, TCAMS library (AID 1159588; cut-off not given, nearly all actives have IC50 up to about 0.91 µM). The following applies: recombinant PfCDPK4, Kinase-Glo ATP depletion luminescence.
Chain of Calcium-dependent protein kinase 4 (Plasmodium falciparum (isolate 3D7)) (Q8IBS5 whole entry, looked up): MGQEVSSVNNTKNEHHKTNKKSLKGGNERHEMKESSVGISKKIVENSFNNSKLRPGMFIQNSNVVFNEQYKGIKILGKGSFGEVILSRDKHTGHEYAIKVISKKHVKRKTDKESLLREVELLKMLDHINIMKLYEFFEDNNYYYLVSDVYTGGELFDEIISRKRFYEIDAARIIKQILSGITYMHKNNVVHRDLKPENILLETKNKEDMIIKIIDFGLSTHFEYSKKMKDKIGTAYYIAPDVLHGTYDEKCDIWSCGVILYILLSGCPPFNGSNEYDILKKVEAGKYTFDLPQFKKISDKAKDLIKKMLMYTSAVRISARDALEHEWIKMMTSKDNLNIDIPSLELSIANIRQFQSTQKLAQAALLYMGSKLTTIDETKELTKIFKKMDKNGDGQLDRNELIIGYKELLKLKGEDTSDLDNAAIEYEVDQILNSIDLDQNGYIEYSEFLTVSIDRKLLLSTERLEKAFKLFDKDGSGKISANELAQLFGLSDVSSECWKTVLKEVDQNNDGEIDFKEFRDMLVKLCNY

Usually inhibition stands for the drop in the measured response relative to a control, in per cent.

Values without a mark were called inactive. For part of these data: Measured potencies and affinities stand elsewhere. Calls of active or inactive are those of the source. Unless noted, the rule behind the calls is not given here.

Chain of L-lactate dehydrogenase (Plasmodium falciparum (isolate CDC / Honduras)) (Q27743 whole entry, looked up): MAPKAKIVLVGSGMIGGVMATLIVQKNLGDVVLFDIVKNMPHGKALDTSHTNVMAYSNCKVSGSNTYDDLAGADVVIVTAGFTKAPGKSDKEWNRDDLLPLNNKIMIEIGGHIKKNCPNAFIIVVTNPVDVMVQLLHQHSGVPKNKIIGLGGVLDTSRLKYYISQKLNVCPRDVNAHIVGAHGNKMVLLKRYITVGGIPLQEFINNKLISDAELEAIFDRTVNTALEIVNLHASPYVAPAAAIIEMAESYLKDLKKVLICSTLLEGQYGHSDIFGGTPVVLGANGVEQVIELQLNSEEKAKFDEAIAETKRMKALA
Chain of Plasmodium falciparum protein kinase 6 (PK6, PF3D7_1337100) (Q8IDW1 1-305): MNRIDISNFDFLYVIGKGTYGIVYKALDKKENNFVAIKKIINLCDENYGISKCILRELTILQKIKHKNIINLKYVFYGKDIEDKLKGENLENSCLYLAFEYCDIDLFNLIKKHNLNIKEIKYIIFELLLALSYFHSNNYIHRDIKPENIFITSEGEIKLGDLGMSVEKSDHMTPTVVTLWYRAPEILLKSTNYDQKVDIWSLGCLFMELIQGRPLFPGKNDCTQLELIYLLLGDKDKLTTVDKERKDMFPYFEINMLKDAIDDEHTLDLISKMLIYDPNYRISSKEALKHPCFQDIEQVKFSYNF

Turning to `CCc1c(CCNCCCCCCNCCc2ccccc2)ccc(OC)c1OC`, the results for the growth inhibition in experiment [1] and in experiment [4] were 3% and 102% (active), respectively. Further, the results for the inhibition in experiment [2] and in experiment [3] were 33% and -2%, respectively. In addition, the outcome in experiment [5], in experiment [6], in experiment [7] and in experiment [8] was inactive.
In the case of `Cc1cccc(C)c1C1CCN(CCCCNC(=O)c2cc3ccccc3[nH]2)CC1`, the values for the growth inhibition in experiment [1] and in experiment [4] were 18% and 90% (active), respectively. For the same compound, the inhibition in experiment [2] is 46%; in experiment [3] it was 4%. For the same compound, the result in experiment [5], in experiment [6], in experiment [7] and in experiment [8] was inactive.
Consider `COc1ccc(-c2csc3nc(C)nc(Cl)c23)cc1OC`, for which the growth inhibition in experiment [1] was 95% (active); in experiment [4], 97% (active). Also, the figures for the inhibition in experiment [2] and in experiment [3] were -10% and -6%, respectively. Moreover, the result in experiment [5], in experiment [6], in experiment [7] and in experiment [8] was inactive.
